# Data reported in PubChem BioAssay (EPA / NIEHS).
# Activity calls are given as the source filed them. Rule for the calls: active = hit-call score of the fitted dose curve at least 0.9, where 1 is the maximum; inactive = score below 0.9.
# Key:
# [1] = ATG_GRE_CIS: Attagene CIS-FACTORIAL HepG2 Assay for human Glucocorticoid Response Elements (GRE) (AID 2282947); details: HepG2 GRE cis-reporter, Attagene multiplex mRNA; actives raise or lower the signal
# Outline: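 Read-out: fluorescent reporter-transcript fragments separated by capillary electrophoresis after RT-PCR. Transiently transfected HepG2 cells carrying cis-element-driven reporter units were dosed for 24 h; gain or loss of signal fitted against DMSO control.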
# [2] = ATG_ISRE_CIS: Attagene CIS-FACTORIAL HepG2 Assay for human Interferon Regulatory Factor 1 (IRF1) binding to an Interferon-Stimulated Response Element (ISRE) (AID 2282948); details: HepG2 ISRE cis-reporter (Attagene), mRNA transcription readout; actives raise or lower the signal
# Outline: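 Signal reflects induction or loss of ISRE-linked reporter mRNA in transiently transfected HepG2 cells after a 24 h treatment, detected by fluorescent RT-PCR fragments on capillary electrophoresis and normalised to DMSO.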
# [3] = ATG_M_32_CIS: Attagene CIS-FACTORIAL HepG2 Assay for M32 Transcription Factor (Internal Marker) (AID 2282949); details: HepG2 Attagene cis-factorial M32 reporter, mRNA; actives raise or lower the signal;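 note: background control marker of the multiplexed CIS panel rather than a real target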
# Outline: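 Using DMSO as baseline, bidirectional curve fits were applied to reporter mRNA signals. These came from transiently transfected HepG2 cells exposed for 24 h, with RNA analysed by RT-PCR, FAM primer extension, HpaI digestion and CE.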
# [4] = ATG_M_06_CIS: Attagene CIS-FACTORIAL HepG2 Assay for M06 Transcription Factor (Internal Marker) (AID 2282950); details: HepG2 Attagene CIS-FACTORIAL M06 internal marker reporter; actives raise or lower the signal
# Outline: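 HepG2 liver cells, 24 h exposure. Reporter transcripts from transfected cis-element constructs quantified by RT-PCR/capillary electrophoresis fluorescence. Bidirectional curve fit against DMSO.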
# [5] = molecular target: Hypoxia-inducible factor 1-alpha (Homo sapiens) (UniProt Q16665); experiment: ATG_HIF1a_CIS: Attagene CIS-FACTORIAL HepG2 Assay for human Hypoxia Inducible Factor 1 (HIF1A) (AID 2282951); details: HepG2 Attagene cis-factorial HIF1a reporter transcription; actives raise or lower the signal
# Outline: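 HepG2 cells transiently transfected with multiple cis-regulated reporter transcription units measure endogenous transcription factor activity. After 24 h exposure, reporter mRNA is quantified by RT-PCR with 6-FAM labelling, HpaI digestion and capillary electrophoresis. Bidirectional fitting against DMSO.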
# [6] = molecular target: Hepatocyte nuclear factor 6 (Homo sapiens) (UniProt Q9UBC0); experiment: ATG_HNF6_CIS: Attagene CIS-FACTORIAL HepG2 Assay for human Hepatocyte Nuclear Factor 6 (HNF6) (AID 2282952); details: HepG2 Attagene cis-factorial HNF6 reporter transcription; actives raise or lower the signal
# Outline: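 First, HepG2 cells were transfected with the multiplexed cis reporter library and dosed with chemical for 24 h. Next, RNA was reverse-transcribed, PCR-amplified and fluorescently labelled. Finally, HpaI-digested fragments were read by capillary electrophoresis.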
# [7] = molecular target: Heat shock factor protein 1 (Homo sapiens) (UniProt Q00613); experiment: ATG_HSE_CIS: Attagene CIS-FACTORIAL HepG2 Assay for human Heat Shock Transcription Factor 1 (HSE) (AID 2282953); details: HepG2 HSE cis-reporter, Attagene RNA transcription; actives raise or lower the signal
# Outline: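 Endogenous transcription factor activity captured via cis-promoter reporter units transfected into HepG2; treatment lasted 24 h. Fluorescence intensity of reporter fragments analysed with bidirectional curve fitting, DMSO baseline.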
# [8] = ATG_MRE_CIS: Attagene CIS-FACTORIAL HepG2 Assay for human Metal Responsive Element (MRE) (AID 2282954); details: HepG2 MRE cis-reporter transcription, Attagene multiplex; actives raise or lower the signal
# Outline: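 RT-PCR/capillary electrophoresis readout of reporter mRNA, 24 h post-dosing, in HepG2 cells transfected with multiplexed cis-regulated reporter constructs. Gain or loss of signal fitted bidirectionally against DMSO baseline.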
# [9] = ATG_PBREM_CIS: Attagene CIS-FACTORIAL HepG2 Assay for human Phenobarbital-responsive Enhancer Module (PBREM) (AID 2282955); details: HepG2 PBREM cis-reporter, Attagene multiplexed transcription; actives raise or lower the signal
# Outline: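 HepG2 cells transiently transfected with multiple cis-regulated reporter units measure endogenous transcription factor activity; 24 h compound exposure. Reporter mRNA quantified by RT-PCR, fluorescent labelling, HpaI digestion and capillary electrophoresis; bidirectional fit versus DMSO.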
# [10] = molecular target: Paired box protein Pax-6 (Homo sapiens) (UniProt P26367); experiment: ATG_Pax6_CIS: Attagene CIS-FACTORIAL HepG2 Assay for human Paired Box 6 (PAX6) (AID 2282956); details: HepG2 CIS-FACTORIAL PAX6 reporter transcription, RNA readout; actives raise or lower the signal
# Outline: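 Values derive from bidirectional curve fitting of reporter mRNA signal relative to DMSO. HepG2 cells bearing transfected cis-regulated MRTUs were exposed for 24 h; transcripts were read by RT-PCR and capillary electrophoresis.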
# [11] = ATG_PXRE_CIS: Attagene CIS-FACTORIAL HepG2 Assay for human Pregnane X Receptor Element (PXRE) (AID 2282957); details: HepG2 Attagene CIS-FACTORIAL PXRE reporter, mRNA; actives raise or lower the signal
# Outline: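 After a 24 h chemical incubation, total RNA from transfected HepG2 cells was reverse-transcribed and reporter cDNA amplified, FAM-labeled, HpaI-digested and sized by capillary electrophoresis. DMSO served as baseline for bidirectional curve fitting.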
# [12] = ATG_PPRE_CIS: Attagene CIS-FACTORIAL HepG2 Assay for human Peroxisome Proliferator-activated Response Element (PPRE) (AID 2282958); details: HepG2 PPRE cis-element reporter, Attagene transcription factor profiling; actives raise or lower the signal
# Outline: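 HepG2 cells are transiently transfected with multiplexed cis-promoter reporter units to report endogenous PPAR activity. After 24 h dosing, reporter mRNA is read by RT-PCR and capillary electrophoresis. Fitting is bidirectional against DMSO.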
# [13] = ATG_RORE_CIS: Attagene CIS-FACTORIAL HepG2 Assay for human RAR-related Orphan Receptor Element (RORE) (AID 2282959); details: HepG2 Attagene cis-factorial RORE reporter, mRNA; actives raise or lower the signal
# Outline: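 HepG2 cells carrying transiently transfected cis-regulated reporter units; RORE-driven reporter mRNA quantified 24 h post-dosing by RT-PCR, 6-FAM primer extension, HpaI digestion and capillary electrophoresis. Bidirectional fit versus DMSO.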
# [14] = ATG_Sox_CIS: Attagene CIS-FACTORIAL HepG2 Assay for human SRY-box transcription factor (SOX) (AID 2282960); details: HepG2 Attagene cis-factorial SOX reporter, mRNA; actives raise or lower the signal
# Outline: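 HepG2 cells transiently transfected with multiple cis-regulated reporter units, then dosed for 24 h. Reporter mRNA quantified by RT-PCR, fluorescent labelling, HpaI digestion and capillary electrophoresis; bidirectional fit versus DMSO.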
# [15] = molecular target: Transcription factor Sp1 (Homo sapiens) (UniProt P08047); experiment: ATG_Sp1_CIS: Attagene CIS-FACTORIAL HepG2 Assay for human Specificity Protein 1 (Sp1) (AID 2282961); details: HepG2 Sp1 cis-reporter transcription, actives raise or lower the signal
# Outline: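 HepG2 cells transiently transfected with multiplexed cis-regulated reporter constructs, chemical exposure 24 h. Reporter mRNA quantified by RT-PCR with capillary electrophoresis; bidirectional fit relative to DMSO.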
# [16] = ATG_SREBP_CIS: Attagene CIS-FACTORIAL HepG2 Assay for human Sterol Regulatory Element Binding (SREBP) (AID 2282962); details: HepG2 Attagene cis-factorial SREBP reporter, mRNA; actives raise or lower the signal
# Outline: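 Values derive from bidirectional curve fitting with DMSO as baseline. The underlying measurement is reporter mRNA from cis-element-regulated units in transiently transfected HepG2, quantified by RT-PCR and capillary electrophoresis after 24 h exposure.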
# [17] = molecular target: Signal transducer and activator of transcription 3 (Homo sapiens) (UniProt P40763); experiment: ATG_STAT3_CIS: Attagene CIS-FACTORIAL HepG2 Assay for human Signal Transducer and Activator of Transcription 3 (STAT3) (AID 2282963); details: HepG2, Attagene cis-factorial STAT3 reporter transcription; actives raise or lower the signal
# Outline: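 Readout: fluorescent reporter mRNA fragments resolved by capillary electrophoresis. Setup: HepG2 transfected with MRTUs reporting endogenous transcription-factor activity, dosed 24 h. Gain or loss of signal fitted bidirectionally against DMSO control.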
# [18] = ATG_TA_CIS: Attagene CIS-FACTORIAL HepG2 Assay for human TA Basal Promoter (AID 2282964); details: HepG2 Attagene CIS-factorial TA basal promoter reporter; actives raise or lower the signal
# Outline: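 Fluorescence from labelled RT-PCR reporter fragments, separated by capillary electrophoresis, gives the signal. Cells: HepG2 transiently carrying multiple reporter units, 24 h chemical dosing. Gain or loss relative to DMSO.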
# [19] = ATG_TCF_b_cat_CIS: Attagene CIS-FACTORIAL HepG2 Assay for human T-Cell-Factor with beta-catenin (TCF/b-cat) (AID 2282965); details: HepG2 TCF/beta-catenin cis-reporter transcription, actives raise or lower the signal
# Outline: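 HepG2 cells transiently transfected with cis-promoter-driven multiplexed reporter units; reporter mRNA measured 24 h after dosing by RT-PCR, FAM labelling, HpaI digestion and capillary electrophoresis. Bidirectional fitting relative to DMSO baseline.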
# [20] = ATG_TAL_CIS: Attagene CIS-FACTORIAL HepG2 Assay for human TAL Basal Promoter (AID 2282966); details: HepG2 Attagene cis-factorial TAL promoter reporter; actives raise or lower the signal;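 note: background control endpoint measuring basal TAL promoter reporter mRNA not a specific factor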
# Outline: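 Basal-promoter background-control endpoint from a multiplexed HepG2 reporter panel. Cells were exposed 24 h, then reporter mRNA was read by RT-PCR/CE fluorescence and fitted in both directions relative to DMSO.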
# Sequence of Transcription factor Sp1 (Homo sapiens) (P08047 whole entry, looked up): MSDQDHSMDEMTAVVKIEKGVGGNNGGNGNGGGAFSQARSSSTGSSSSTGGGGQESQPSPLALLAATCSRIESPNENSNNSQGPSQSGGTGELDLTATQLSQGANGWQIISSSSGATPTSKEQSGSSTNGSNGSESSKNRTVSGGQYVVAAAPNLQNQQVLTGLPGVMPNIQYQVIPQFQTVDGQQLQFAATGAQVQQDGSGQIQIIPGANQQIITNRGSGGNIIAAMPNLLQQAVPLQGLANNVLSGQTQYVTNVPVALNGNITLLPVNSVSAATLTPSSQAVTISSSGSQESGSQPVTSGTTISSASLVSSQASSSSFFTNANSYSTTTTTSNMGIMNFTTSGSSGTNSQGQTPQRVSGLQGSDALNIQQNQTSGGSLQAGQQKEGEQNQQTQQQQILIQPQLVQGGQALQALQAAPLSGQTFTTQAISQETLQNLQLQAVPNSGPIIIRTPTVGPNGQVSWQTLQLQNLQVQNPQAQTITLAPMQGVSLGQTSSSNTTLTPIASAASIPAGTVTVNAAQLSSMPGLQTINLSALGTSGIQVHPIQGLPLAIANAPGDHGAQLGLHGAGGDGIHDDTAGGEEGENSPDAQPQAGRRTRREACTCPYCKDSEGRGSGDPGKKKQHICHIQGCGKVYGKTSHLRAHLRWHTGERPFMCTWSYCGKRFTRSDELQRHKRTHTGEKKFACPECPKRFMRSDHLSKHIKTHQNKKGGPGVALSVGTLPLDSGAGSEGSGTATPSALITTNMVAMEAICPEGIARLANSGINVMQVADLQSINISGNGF
# Sequence of Heat shock factor protein 1 (Homo sapiens) (Q00613 whole entry, looked up, the tested form may be a part): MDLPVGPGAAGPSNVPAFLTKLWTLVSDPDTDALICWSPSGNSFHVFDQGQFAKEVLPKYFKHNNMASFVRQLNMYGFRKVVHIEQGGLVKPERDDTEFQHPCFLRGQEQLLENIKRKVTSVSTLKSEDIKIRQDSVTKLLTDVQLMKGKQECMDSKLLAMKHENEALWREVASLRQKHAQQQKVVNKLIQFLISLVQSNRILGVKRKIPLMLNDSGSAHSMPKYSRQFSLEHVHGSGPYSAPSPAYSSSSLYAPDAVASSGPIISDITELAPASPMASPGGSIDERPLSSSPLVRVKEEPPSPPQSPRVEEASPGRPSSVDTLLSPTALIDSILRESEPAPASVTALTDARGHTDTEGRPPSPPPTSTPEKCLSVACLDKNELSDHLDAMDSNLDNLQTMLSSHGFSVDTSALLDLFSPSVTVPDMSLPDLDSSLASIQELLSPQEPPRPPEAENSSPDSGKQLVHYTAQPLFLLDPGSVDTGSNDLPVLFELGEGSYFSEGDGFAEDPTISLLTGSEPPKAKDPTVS
# Sequence of Paired box protein Pax-6 (Homo sapiens) (P26367 whole entry, looked up): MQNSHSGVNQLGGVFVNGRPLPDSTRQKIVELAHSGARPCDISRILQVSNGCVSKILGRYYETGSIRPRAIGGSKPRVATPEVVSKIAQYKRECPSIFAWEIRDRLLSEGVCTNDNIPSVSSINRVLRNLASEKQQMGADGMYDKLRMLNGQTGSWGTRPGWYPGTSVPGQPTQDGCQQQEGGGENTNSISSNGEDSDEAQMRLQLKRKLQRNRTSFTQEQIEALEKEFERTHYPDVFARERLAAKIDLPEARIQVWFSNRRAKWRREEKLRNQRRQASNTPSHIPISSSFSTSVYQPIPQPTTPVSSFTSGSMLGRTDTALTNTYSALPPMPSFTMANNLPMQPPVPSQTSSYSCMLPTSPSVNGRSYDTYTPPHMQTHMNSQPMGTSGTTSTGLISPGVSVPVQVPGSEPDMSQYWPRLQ
# Sequence of Signal transducer and activator of transcription 3 (Homo sapiens) (P40763 whole entry, looked up, the tested form may be a part): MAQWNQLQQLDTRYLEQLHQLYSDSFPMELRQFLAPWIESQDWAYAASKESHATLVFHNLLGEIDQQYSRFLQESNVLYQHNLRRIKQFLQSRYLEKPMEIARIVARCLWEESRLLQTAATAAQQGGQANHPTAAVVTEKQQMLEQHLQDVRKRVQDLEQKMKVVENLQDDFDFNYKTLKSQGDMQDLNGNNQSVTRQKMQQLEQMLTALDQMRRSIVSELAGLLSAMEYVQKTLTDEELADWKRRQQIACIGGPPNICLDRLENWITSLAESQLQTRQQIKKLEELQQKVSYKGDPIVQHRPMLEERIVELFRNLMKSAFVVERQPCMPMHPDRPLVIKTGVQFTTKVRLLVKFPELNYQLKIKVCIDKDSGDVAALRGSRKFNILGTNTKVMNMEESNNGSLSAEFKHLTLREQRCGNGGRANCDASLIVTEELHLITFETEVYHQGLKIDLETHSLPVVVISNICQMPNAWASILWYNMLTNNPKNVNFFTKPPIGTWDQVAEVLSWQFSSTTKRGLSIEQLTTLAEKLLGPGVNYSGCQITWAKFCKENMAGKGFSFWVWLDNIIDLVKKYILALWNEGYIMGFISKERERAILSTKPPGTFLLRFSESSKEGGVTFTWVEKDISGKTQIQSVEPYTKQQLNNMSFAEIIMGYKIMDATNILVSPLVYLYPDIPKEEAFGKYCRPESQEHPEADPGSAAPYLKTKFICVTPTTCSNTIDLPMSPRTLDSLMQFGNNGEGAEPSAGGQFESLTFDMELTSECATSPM
# Sequence of Hypoxia-inducible factor 1-alpha (Homo sapiens) (Q16665 whole entry, looked up): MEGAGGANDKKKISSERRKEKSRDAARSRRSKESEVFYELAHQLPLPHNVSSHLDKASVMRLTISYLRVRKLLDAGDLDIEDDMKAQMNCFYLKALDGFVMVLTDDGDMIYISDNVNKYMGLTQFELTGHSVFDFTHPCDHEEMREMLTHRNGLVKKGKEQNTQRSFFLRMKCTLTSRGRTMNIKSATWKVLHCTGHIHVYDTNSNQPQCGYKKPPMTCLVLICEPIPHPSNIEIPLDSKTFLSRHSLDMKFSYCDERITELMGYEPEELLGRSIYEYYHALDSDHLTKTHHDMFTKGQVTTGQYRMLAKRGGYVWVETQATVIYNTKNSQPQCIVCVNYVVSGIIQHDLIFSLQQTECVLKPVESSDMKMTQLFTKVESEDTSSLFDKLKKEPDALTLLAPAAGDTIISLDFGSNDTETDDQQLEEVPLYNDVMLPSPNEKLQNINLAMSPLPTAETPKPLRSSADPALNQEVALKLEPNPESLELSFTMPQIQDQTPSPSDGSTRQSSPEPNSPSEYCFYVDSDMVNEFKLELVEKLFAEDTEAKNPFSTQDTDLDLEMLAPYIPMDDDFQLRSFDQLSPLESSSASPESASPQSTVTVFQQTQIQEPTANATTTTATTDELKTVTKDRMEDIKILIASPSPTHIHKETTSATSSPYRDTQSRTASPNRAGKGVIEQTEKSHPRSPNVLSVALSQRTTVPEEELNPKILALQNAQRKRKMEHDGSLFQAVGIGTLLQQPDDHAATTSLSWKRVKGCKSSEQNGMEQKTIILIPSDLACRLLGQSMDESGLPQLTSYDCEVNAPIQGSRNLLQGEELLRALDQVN
# Sequence of Hepatocyte nuclear factor 6 (Homo sapiens) (Q9UBC0 whole entry, looked up, the tested form may be a part): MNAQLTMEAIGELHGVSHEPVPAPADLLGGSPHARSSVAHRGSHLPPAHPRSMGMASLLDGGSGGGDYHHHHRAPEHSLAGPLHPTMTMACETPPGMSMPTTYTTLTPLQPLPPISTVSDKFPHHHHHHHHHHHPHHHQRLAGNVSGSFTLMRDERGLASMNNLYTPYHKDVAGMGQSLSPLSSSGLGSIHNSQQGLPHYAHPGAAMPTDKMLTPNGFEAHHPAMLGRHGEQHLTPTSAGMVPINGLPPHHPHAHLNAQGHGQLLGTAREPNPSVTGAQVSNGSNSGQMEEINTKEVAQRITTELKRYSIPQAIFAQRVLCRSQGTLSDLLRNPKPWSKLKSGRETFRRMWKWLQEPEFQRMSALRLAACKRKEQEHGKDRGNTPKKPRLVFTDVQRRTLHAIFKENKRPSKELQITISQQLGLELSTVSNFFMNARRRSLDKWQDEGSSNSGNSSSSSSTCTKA
compound,measurement,setting,value
Cn1c(=O)cc(Oc2ccc(F)cc2F)c2cnc(NCC(C)(C)O)nc21,outcome,[1],inactive
same,outcome,[2],inactive
same,outcome,[3],inactive
same,outcome,[4],inactive
same,outcome,[5],inactive
same,outcome,[6],inactive
same,outcome,[7],inactive
same,outcome,[8],inactive
same,outcome,[9],inactive
same,outcome,[10],inactive
same,outcome,[11],inactive
same,outcome,[12],inactive
same,outcome,[13],inactive
same,outcome,[14],inactive
same,outcome,[15],inactive
same,outcome,[16],inactive
same,outcome,[17],inactive
same,outcome,[18],inactive
same,AC50,[19],56.9 µM (active)
same,outcome,[20],inactive
C=CCCCCCCCCC(=O)O,outcome,[1],inactive
same,outcome,[2],inactive
same,outcome,[3],inactive
same,outcome,[4],inactive
same,outcome,[5],inactive
same,outcome,[6],inactive
same,outcome,[7],inactive
same,outcome,[8],inactive
same,outcome,[10],inactive
same,outcome,[11],inactive
same,outcome,[13],inactive
same,outcome,[15],inactive
same,outcome,[16],inactive
same,outcome,[17],inactive
same,outcome,[18],inactive
same,outcome,[19],inactive
same,outcome,[20],inactive
C=CC(=C)CCC=C(C)C,outcome,[1],inactive
same,outcome,[2],inactive
same,outcome,[3],inactive
same,outcome,[4],inactive
same,outcome,[5],inactive
same,outcome,[7],inactive
same,outcome,[8],inactive
same,outcome,[9],inactive
same,outcome,[10],inactive
same,AC50,[11],18.8 µM (active)
same,outcome,[13],inactive
same,outcome,[14],inactive
same,outcome,[15],inactive
same,outcome,[16],inactive
same,outcome,[17],inactive
same,outcome,[18],inactive
same,outcome,[19],inactive
same,outcome,[20],inactive
Fc1ccccc1[C@@H](F)COC1CCC(Nc2ncnc3[nH]ncc23)CC1 (stereo partly drawn),outcome,[1],inactive
same,AC50,[2],100 µM (active)
same,outcome,[3],inactive
same,outcome,[4],inactive
same,AC50,[5],2.96 µM (active)
same,outcome,[6],inactive
same,AC50,[7],157 µM (active)
same,AC50,[8],103 µM (active)
same,AC50,[9],26.2 µM (active)
same,outcome,[10],inactive
same,AC50,[11],25.4 µM (active)
same,AC50,[12],4.79 µM (active)
same,AC50,[13],26.1 µM (active)
same,AC50,[15],168 µM (active)
same,AC50,[16],4.65 µM (active)
same,outcome,[17],inactive
same,AC50,[18],4.57 µM (active)
same,outcome,[19],inactive
same,outcome,[20],inactive
Cc1ccc(N)cc1O,outcome,[1],inactive
same,outcome,[2],inactive
same,outcome,[3],inactive
same,outcome,[4],inactive
same,outcome,[5],inactive
same,outcome,[6],inactive
same,outcome,[7],inactive
same,outcome,[8],inactive
same,outcome,[9],inactive
same,outcome,[10],inactive
same,outcome,[11],inactive
same,outcome,[12],inactive
same,outcome,[13],inactive
same,outcome,[14],inactive
same,outcome,[15],inactive
same,outcome,[16],inactive
same,outcome,[17],inactive
same,outcome,[18],inactive
same,outcome,[19],inactive
same,outcome,[20],inactive
Cc1ccc(C)c(O)c1,outcome,[1],inactive
same,outcome,[2],inactive
same,outcome,[3],inactive
same,outcome,[4],inactive
same,outcome,[5],inactive
same,outcome,[7],inactive
same,outcome,[8],inactive
same,outcome,[9],inactive
same,outcome,[10],inactive
same,outcome,[11],inactive
same,outcome,[12],inactive
same,outcome,[13],inactive
same,outcome,[14],inactive
same,outcome,[15],inactive
same,outcome,[16],inactive
same,outcome,[17],inactive
same,outcome,[18],inactive
same,outcome,[19],inactive
same,outcome,[20],inactive
